Test results from PubChem BioAssay (NCI).
This is part of a sample that, as a whole, favours compounds with a hit. Of some 83,000 tested, about 20% had one in any assay.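 Note: values are percent growth. 100 is the growth of untreated cells, values between 100 and 0 indicate rising inhibition; between -100 and 0 indicates cell death.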 The source made the active and inactive calls. The calls were made as follows: active = growth percent below 10; inactive = the rest.

Columns and labels:
Assay in all cases: NCI-60 one-dose screen, 48 h (100 = growth as untreated, 0 = no growth, -100 = all killed)
Details in all cases: 10 µM unless noted
[1] = system: NCI-H23 lung
[2] = system: NCI-H226 lung
[3] = system: NCI-H322M lung
[4] = system: HOP-62 NSCLC
[5] = system: NCI-H460 lung
[6] = system: HOP-92 NSCLC
[7] = system: NCI-H522 lung
[8] = system: A549/ATCC NSCLC
[9] = system: 786-0 renal
[10] = system: COLO 205 colon
[11] = system: DU-145 prostate
[12] = system: K-562 leukemia
[13] = system: MALME-3M melanoma
[14] = system: MDA-MB-231 breast
[15] = system: RXF 393 renal
[16] = system: SF-268 CNS
[17] = system: SF-295 CNS
[18] = system: SF-539 CNS
[19] = system: UACC-257 melanoma
[20] = system: M14 melanoma

Measured: growth

Cn1ncc(Cl)c1-c1cc(C(=O)N[C@H](CN)Cc2cccc(F)c2)sc1Cl
inactive: [1] 33.4% | [2] 34.5% | [3] 28.6% | [4] 25.4% | [8] 18.4% | [11] 44.4% | [16] 27%
active: [5] 8.53% | [6] -27.5% | [7] 6.11% | [9] -14.3% | [10] -73.9% | [12] -21.1% | [13] -73.8% | [14] -9.49% | [15] -36.5% | [17] -12.5% | [18] -31.5% | [19] -87.7% | [20] -54.8%

COc1cc2ncnc(Nc3cccc(Cl)c3F)c2cc1OC(=O)N1CCN(C)C[C@H]1C
inactive: [1] 92% | [2] 75.7% | [3] 10.5% | [4] 61.8% | [5] 90.2% | [6] 51.9% | [7] 16.2% | [8] 40.8% | [9] 75.6% | [10] 79.5% | [11] 65% | [12] 60.9% | [13] 106% | [14] 78.7% | [15] 67.9% | [16] 73.4% | [17] 83.7% | [18] 84.1% | [19] 68.8% | [20] 84.9%

O=C(O)c1ccc2c(c1)nc(Nc1cccc(Cl)c1)c1ccncc12
active: [1] 2.72% | [2] 3.78% | [3] -25.5% | [4] -1.83% | [6] -20.3% | [7] -35.7% | [10] -16.8% | [12] 8.63% | [13] -10.2% | [14] 3.58% | [15] -9.7% | [17] 6.7% | [18] -23.8% | [19] -7.85% | [20] -0.117%
inactive: [5] 14.7% | [8] 27.8% | [9] 17.5% | [11] 33.7% | [16] 14.8%

Cc1cc(Oc2ccccc2)ccc1Nc1ncnc2ccc(-c3cnc(Cl)c(NS(C)(=O)=O)c3)cc12
inactive: [1] 28.5% | [2] 36.9% | [4] 28.2% | [5] 18% | [7] 32.1% | [8] 11% | [9] 16.8% | [10] 12.1% | [11] 32.1% | [12] 54.3% | [14] 17.4% | [16] 35.4% | [20] 19.5%
active: [3] 0.949% | [6] -14% | [13] 0.126% | [15] -31.6% | [17] 5.34% | [18] -15.3% | [19] 6.42%

CC1=CC2c3oc(-c4ccccc4)c(C(=O)c4ccccc4)c3CNC2C=C1 (stereo not given)
inactive: [1] 95% | [2] 83.8% | [3] 94.6% | [4] 74.5% | [5] 100% | [6] 97.5% | [7] 57.7% | [8] 74.2% | [9] 111% | [10] 109% | [11] 112% | [12] 95.8% | [13] 98.8% | [14] 88.4% | [15] 94.2% | [16] 97.9% | [17] 95.9% | [18] 109% | [19] 70.6% | [20] 96.1%

COc1ccc(F)c(F)c1C(=O)c1cnc(NC2CCN(S(C)(=O)=O)CC2)nc1N
inactive: [9] 14.4% | [11] 10.3%
active: [1] -36.5% | [2] 3.23% | [3] 2.76% | [4] -24.7% | [5] 3.3% | [6] -8.59% | [7] -29.5% | [8] 3.28% | [10] -79.7% | [12] 5.89% | [13] -28.3% | [14] 2.97% | [15] -62% | [16] 6.42% | [17] 8.69% | [18] -33.8% | [19] -28% | [20] -23.6%

O=c1[nH]c([C@@H]2CCCN2)nc2c1oc1ccc(Cl)cc12
inactive: [1] 60.7% | [2] 51.8% | [3] 56% | [4] 47.2% | [5] 34.4% | [6] 39.8% | [7] 24.7% | [8] 37.9% | [9] 84.4% | [10] 12% | [11] 73.1% | [12] 43% | [13] 64.2% | [14] 67.3% | [15] 72.4% | [16] 65.2% | [17] 52.7% | [18] 12.6% | [19] 64.6% | [20] 53.6%

Cc1cnc(Nc2ccc(OCCN3CCCC3)cc2)nc1Nc1cccc(S(=O)(=O)NC(C)(C)C)c1
active: [2] -61.9% | [4] -8.87% | [6] -72.1% | [7] -46.4% | [8] -53.6% | [9] -84.8% | [10] -67.6% | [12] 1.89% | [13] -34.1% | [14] 6.69% | [15] -86.7% | [16] -10.9% | [18] -83.2% | [19] -78.9% | [20] -48%
inactive: [1] 15.8% | [3] 28% | [5] 10.4% | [11] 17.6% | [17] 15.5%

CC(C)(C)OC(=O)N1CCC(O)[C@@H](O[Si](c2ccccc2)(c2ccccc2)C(C)(C)C)[C@H]1/C=C/c1ccccc1 (stereo not given in full)
active: [15] 6.38%
inactive: [1] 34.4% | [2] 47.9% | [3] 83.5% | [4] 67.4% | [5] 36.1% | [6] 36% | [7] 30.1% | [8] 41.9% | [9] 52.2% | [10] 49% | [11] 57.6% | [12] 38.7% | [13] 47.3% | [14] 49.5% | [16] 52.5% | [17] 36.7% | [18] 57.1% | [19] 40.8% | [20] 50%

CO[C@H]1C[C@@H]2CC[C@@H](C)[C@@](O)(O2)C(=O)C(=O)N2CCCC[C@H]2C(=O)O[C@H]([C@H](C)C[C@@H]2CC[C@@H](OC(=O)C(C)(CO)CO)[C@H](OC)C2)CC(=O)[C@H](C)/C=C(\C)[C@@H](O)[C@@H](OC)C(=O)[C@H](C)C[C@H](C)\C=C/C=C/C=C/1C
inactive: [1] 44.4% | [2] 34.3% | [3] 38.5% | [4] 21.8% | [5] 22.6% | [7] 22.7% | [8] 22% | [9] 26.2% | [10] 28.5% | [11] 37.7% | [12] 18.3% | [13] 24% | [14] 24.8% | [16] 30.9% | [17] 13.6% | [19] 30.4% | [20] 32.3%
active: [6] 9.36% | [15] -16.3% | [18] 4.68%

C=CC(=O)N1CCC[C@@H](n2nc(-c3ccc(Oc4ccccc4)cc3)c3c(N)ncnc32)C1
inactive: [1] 95.3% | [2] 45% | [4] 73.1% | [5] 90% | [6] 28.3% | [8] 46.6% | [9] 30.4% | [10] 61.3% | [11] 47.9% | [13] 86.8% | [14] 56.4% | [15] 11% | [16] 42% | [17] 60.7% | [18] 32.9% | [19] 26.4% | [20] 41.9%
active: [3] -1.22% | [7] 1.41% | [12] 8.51%

CC(C)(C)c1ccc(Cn2cc(CSc3nc4ccccc4s3)nn2)cc1
inactive: [1] 90.4% | [2] 83% | [3] 86.2% | [4] 87.6% | [5] 103% | [6] 80.6% | [7] 84.4% | [8] 83.5% | [9] 96.2% | [10] 102% | [11] 115% | [12] 95.6% | [13] 94% | [14] 86.2% | [15] 103% | [16] 95.3% | [17] 91% | [18] 101% | [19] 97.3% | [20] 97%

CNC(=O)c1cc(Oc2cccc3nc(Nc4ccc(Cl)c(F)c4)ccc23)ccn1
active: [6] 9.48% | [13] 1.36% | [15] 8.19%
inactive: [1] 62.4% | [2] 43.4% | [3] 78.8% | [4] 34.8% | [5] 60.6% | [7] 52.7% | [8] 61.3% | [9] 41.7% | [10] 84.3% | [11] 71.3% | [12] 83.8% | [14] 73.5% | [16] 55.4% | [17] 51.5% | [18] 41.1% | [19] 74.5% | [20] 80.2%

O=C(Nc1cn[nH]c1-c1nc2ccc(CN3CCOCC3)cc2[nH]1)NC1CC1
active: [2] 6.37% | [4] -9.72% | [6] -2.75% | [10] -39% | [14] 1.37% | [15] -56.5% | [17] -10.5% | [18] -60.9%
inactive: [1] 23.5% | [3] 37.6% | [5] 34.4% | [7] 11.5% | [8] 48.6% | [9] 13.6% | [11] 41% | [12] 12.7% | [13] 51.8% | [16] 23.8% | [19] 59.7% | [20] 34%

CC(=O)C1CC(C)CCC1C(C)C (stereo not given)
inactive: [1] 78.7% | [2] 105% | [3] 102% | [4] 107% | [5] 98.4% | [6] 47.4% | [7] 82.8% | [8] 106% | [9] 105% | [10] 122% | [11] 111% | [12] 77% | [13] 126% | [14] 80.2% | [15] 107% | [16] 105% | [17] 120% | [18] 102% | [19] 111% | [20] 103%
